Assay results taken from PubChem BioAssay.
Values without a mark were called inactive. Entries that show only a call come without a potency. For some of these results: Potency and affinity values are given separately. Calls of active or inactive are those of the source. Unless noted, the rule behind the calls is not given here.

Experiments:
[1] = antimalarial activity against Dd2 strain (AID 2302;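 active = growth inhibition above 50% at the single 2 µM test dose, taken to imply half-maximal potency below 2 µM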); conditions: P. falciparum Dd2 in RBCs, LDH growth readout, 72 h; at 2 µM; active compounds read high
[2] = HepG2 cytotoxicity, primary screen, cytotoxicity control for P. falciparum antimalarial project, cell-based, ATP luminescence (AID 2303;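 active = inhibition above 50%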); conditions: HepG2 viability, 24-48 h, at 10 µM, active compounds read high
[3] = biological target: L-lactate dehydrogenase (Plasmodium falciparum (isolate CDC / Honduras)) (UniProt Q27743); experiment: PfLDH activity inhibition – cell lysate, 3D7 strain, counter-screen for P. falciparum growth inhibition project (AID 2304); conditions: P. falciparum 3D7 crude extract, LDH APAD/NBT absorbance; at 2 µM; active compounds read high
Sequence of L-lactate dehydrogenase (Plasmodium falciparum (isolate CDC / Honduras)) (Q27743 whole entry, looked up): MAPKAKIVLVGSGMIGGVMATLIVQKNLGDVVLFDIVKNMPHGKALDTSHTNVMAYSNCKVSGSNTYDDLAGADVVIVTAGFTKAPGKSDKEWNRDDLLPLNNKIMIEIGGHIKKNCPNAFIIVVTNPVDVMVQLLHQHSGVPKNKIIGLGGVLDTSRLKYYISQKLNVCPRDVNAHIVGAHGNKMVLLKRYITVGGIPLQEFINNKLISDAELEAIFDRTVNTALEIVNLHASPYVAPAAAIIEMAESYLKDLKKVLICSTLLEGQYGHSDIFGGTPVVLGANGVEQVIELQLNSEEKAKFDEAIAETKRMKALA

[4] = inhibition of 3D7 malaria parasite growth – strain 3D7 (AID 2306); conditions: P. falciparum 3D7 erythrocytic growth, LDH absorbance, 72 h; at 2 µM; active compounds read high
[5] = biological target: Calcium-dependent protein kinase 1 (Plasmodium falciparum (isolate 3D7)) (UniProt P62344); experiment: PfCDPK1 kinase inhibitors, biochemical, TCAMS library (AID 1159585; cut-off not given, nearly all actives have IC50 up to about 0.98 µM;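 note: inhibitors leave more ATP so luminescence rises with inhibition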); conditions: recombinant PfCDPK1, Kinase-Glo ATP depletion luminescence
Sequence of Calcium-dependent protein kinase 1 (Plasmodium falciparum (isolate 3D7)) (P62344 whole entry, looked up): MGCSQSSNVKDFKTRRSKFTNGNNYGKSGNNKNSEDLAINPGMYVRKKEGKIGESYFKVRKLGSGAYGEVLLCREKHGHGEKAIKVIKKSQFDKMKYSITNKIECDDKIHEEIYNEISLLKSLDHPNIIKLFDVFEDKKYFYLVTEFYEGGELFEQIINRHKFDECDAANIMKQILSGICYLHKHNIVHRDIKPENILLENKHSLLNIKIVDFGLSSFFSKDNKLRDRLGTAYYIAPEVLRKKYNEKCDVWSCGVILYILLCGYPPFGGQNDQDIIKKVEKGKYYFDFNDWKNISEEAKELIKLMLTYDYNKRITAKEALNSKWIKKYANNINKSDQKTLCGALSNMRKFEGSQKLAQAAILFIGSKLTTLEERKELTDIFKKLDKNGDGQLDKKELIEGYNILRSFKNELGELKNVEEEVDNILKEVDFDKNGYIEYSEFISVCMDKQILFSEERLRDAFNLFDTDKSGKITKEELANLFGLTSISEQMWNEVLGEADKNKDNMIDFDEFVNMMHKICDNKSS

[6] = biological target: Plasmodium falciparum protein kinase 6 (PK6, PF3D7_1337100) (UniProt Q8IDW1); experiment: PfPK6 kinase inhibitors, biochemical, TCAMS library (AID 1159586); conditions: recombinant PfPK6, Kinase-Glo ATP depletion luminescence
Sequence of Plasmodium falciparum protein kinase 6 (PK6, PF3D7_1337100) (Q8IDW1 1-305): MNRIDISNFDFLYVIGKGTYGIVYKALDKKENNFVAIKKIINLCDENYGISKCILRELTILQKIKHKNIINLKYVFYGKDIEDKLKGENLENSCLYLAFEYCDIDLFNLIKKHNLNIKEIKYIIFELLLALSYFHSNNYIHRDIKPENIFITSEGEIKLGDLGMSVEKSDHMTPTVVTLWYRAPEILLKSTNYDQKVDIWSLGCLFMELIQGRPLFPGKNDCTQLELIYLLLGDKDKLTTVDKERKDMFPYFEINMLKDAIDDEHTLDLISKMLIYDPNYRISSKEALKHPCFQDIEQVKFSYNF

[7] = biological target: Protein kinase 7 (PK7), Plasmodium falciparum 3D7 (PF3D7_0213400) (UniProt Q7YTF7); experiment: inhibition of Plasmodium PK7 catalytic activity – biochemical, TCAMS antimalarial set, Kinase-Glo luminescence (AID 1159587); conditions: recombinant PfPK7, Kinase-Glo ATP depletion luminescence
Sequence of Protein kinase 7 (PK7), Plasmodium falciparum 3D7 (PF3D7_0213400) (Q7YTF7 1-343): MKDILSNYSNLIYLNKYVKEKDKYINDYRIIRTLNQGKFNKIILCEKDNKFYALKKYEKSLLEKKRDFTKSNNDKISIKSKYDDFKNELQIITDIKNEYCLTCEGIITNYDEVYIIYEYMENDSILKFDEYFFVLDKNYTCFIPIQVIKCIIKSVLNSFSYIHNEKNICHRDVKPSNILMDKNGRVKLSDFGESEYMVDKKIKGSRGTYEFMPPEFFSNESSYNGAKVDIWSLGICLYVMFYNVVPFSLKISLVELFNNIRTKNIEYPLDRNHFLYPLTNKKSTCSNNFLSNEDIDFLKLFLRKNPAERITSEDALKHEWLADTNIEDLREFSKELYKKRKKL

[8] = biological target: Calcium-dependent protein kinase 4 (Plasmodium falciparum (isolate 3D7)) (UniProt Q8IBS5); experiment: PfCDPK4 kinase inhibitors, biochemical, TCAMS library (AID 1159588; cut-off not given, nearly all actives have IC50 up to about 0.91 µM); conditions: recombinant PfCDPK4, Kinase-Glo ATP depletion luminescence
Sequence of Calcium-dependent protein kinase 4 (Plasmodium falciparum (isolate 3D7)) (Q8IBS5 whole entry, looked up): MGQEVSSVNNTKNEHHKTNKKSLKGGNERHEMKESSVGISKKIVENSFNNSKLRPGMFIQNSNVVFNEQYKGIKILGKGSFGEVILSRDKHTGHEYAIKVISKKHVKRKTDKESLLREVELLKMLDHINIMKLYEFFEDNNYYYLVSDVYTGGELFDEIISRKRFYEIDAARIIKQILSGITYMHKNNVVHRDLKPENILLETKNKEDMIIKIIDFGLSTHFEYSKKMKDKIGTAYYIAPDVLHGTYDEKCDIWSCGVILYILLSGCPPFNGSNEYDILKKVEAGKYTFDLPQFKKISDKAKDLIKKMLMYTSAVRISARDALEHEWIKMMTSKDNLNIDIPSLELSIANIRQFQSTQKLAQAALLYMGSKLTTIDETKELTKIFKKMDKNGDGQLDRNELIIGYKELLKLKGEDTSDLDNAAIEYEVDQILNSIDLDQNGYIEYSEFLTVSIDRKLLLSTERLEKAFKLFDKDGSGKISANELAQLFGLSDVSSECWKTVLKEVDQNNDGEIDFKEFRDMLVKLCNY

| Structure (SMILES) | growth inhibition [1] | inhibition [2] | inhibition [3] [%] | growth inhibition [4] | outcome [5] | outcome [6] | outcome [7] | outcome [8] |
| --- | --- | --- | --- | --- | --- | --- | --- | --- |
| COc1cccc(-c2cnc(N)c(-c3nc4ccc(C(F)(F)F)cc4[nH]3)c2)c1 | 30% | 5% | -4 | 99% (active) | inactive | inactive | inactive | inactive |
| Cc1cc(N[C@@H](Cc2ccccc2)C(=O)NC2CCCC2)nc(Nc2ccccc2)n1 | 82% (active) | 3% | 0 | 100% (active) | inactive | inactive | inactive | inactive |
| CCCCCCCN(Cc1ccc(OC(C)(C)C(=O)OCC)cc1)C(=O)Nc1ccccc1OC(F)(F)F | 68% (active) | -2% | 3 | 95% (active) | inactive | inactive | inactive | inactive |
| O=C(NCCN1CCCC1)c1cccc(-c2ccc(-c3nc4ccc(F)cc4[nH]3)s2)c1 | 4% | 51% (active) | -1 | 100% (active) | inactive | inactive | inactive | inactive |
| Oc1ccccc1CN[C@@H]1CCCC[C@H]1NCc1ccccc1O | 66% (active) | 53% (active) | 2 | 96% (active) | inactive | inactive | inactive | inactive |
| CCN(CCCN1CCCCC1)c1cc(C)nc(Nc2ccc(C(F)(F)F)cc2)n1 | 99% (active) | 26% | -3 | 102% (active) | inactive | inactive | inactive | inactive |
| Cc1nc(N)nc(N)c1C#CC1CCCC1 | 2% | 68% (active) | 4 | 96% (active) | inactive | inactive | inactive | inactive |
| Cc1cc(CN2CCC(N3CC(c4ccccc4)(c4ccccc4)OCC3=O)C2)ccc1O (centres undefined) | 52% (active) | 3% | 3 | 89% (active) | inactive | inactive | inactive | inactive |
| CC(=O)N[C@@H]1c2cc(C(C)=O)ccc2OC(C)(C)[C@@H]1O | 3% | 15% | -3 | 97% (active) | inactive | inactive | inactive | inactive |
| CCN(CC)CCN(CCN(CC)CC)c1ccc2c(c1)Sc1c(Cl)ccc(Cl)c1S2 | 94% (active) | 31% | -5 | 98% (active) | inactive | inactive | inactive | inactive |
| CN(CC(=O)Nc1cc(C(F)(F)F)ccc1-n1cncn1)Cc1nc2ccccc2s1 | 64% (active) | 3% | 0 | 87% (active) | inactive | inactive | inactive | inactive |
| CC(C)C[C@H]1C(=O)N[C@H](C2Cc3ccccc3C2)C(=O)N1[C@@H](C(=O)Nc1ccccc1OCc1ccccc1)c1ccc(F)cc1F | 67% (active) | 12% | 5 | 90% (active) | inactive | inactive | inactive | inactive |
| COc1ccc(CCNC(=O)c2ccccc2O)cc1-c1ccc(C(C)(C)C)cc1 | 96% (active) | 25% | 0 | 95% (active) | inactive | inactive | inactive | inactive |
| COc1ccc2nccc([C@@H](O)CN3CCC(NC(=O)C(c4cc5ccccc5s4)N4CC(C)OC(C)C4)CC3)c2c1 (some centres undefined) | 44% | 12% | -6 | 93% (active) | inactive | inactive | inactive | inactive |
| CC(C)CN(C)c1ncnc2c1nc(-c1cncc(C#N)c1)n2CCNCc1ccccc1 | 2% | 4% | 0 | 86% (active) | inactive | inactive | inactive | inactive |
| O=S(=O)(NC1CCN(c2ccnc3ccccc23)C1)c1ccc(OC(F)(F)F)cc1 (centres undefined) | -1% | 34% | 5 | 88% (active) | inactive | inactive | inactive | inactive |
| CC(C)N(Cc1cnc2nc(N)nc(N)c2n1)c1ccc(Cl)c(Cl)c1 | 98% (active) | 63% (active) | -3 | 101% (active) | inactive | inactive | inactive | inactive |
| CCOc1ccccc1CNc1nccc(NCc2ccccc2OC)n1 | 66% (active) | 50% (active) | -2 | 87% (active) | inactive | inactive | inactive | inactive |
| CCc1c(CCNCCCCCCNC(C)(C)Cc2ccc3c(c2CC)OCO3)ccc(OC)c1OC | 50% (active) | 100% (active) | -1 | 101% (active) | inactive | inactive | inactive | inactive |

| Structure (SMILES) | growth inhibition [1] | inhibition [2] | inhibition [3] [%] | growth inhibition [4] | outcome [5] | outcome [6] | outcome [7] | outcome [8] |
| --- | --- | --- | --- | --- | --- | --- | --- | --- |
| CCN(CC)c1ccc(C(c2ccc(N(CC)CC)cc2)c2cccc([N+](=O)[O-])c2)cc1 | 68% (active) | 39% | -1 | 91% (active) | inactive | inactive | inactive | inactive |
| Cc1cccc2[nH]c(-c3ccc(-c4ccc(CN5CCN(C6CCN(C)CC6)CC5)cc4)cc3)nc12 | 100% (active) | 99% (active) | -5 | 100% (active) | inactive | inactive | inactive | inactive |
| OCCn1c(CNCCCNc2nc3ccccc3[nH]2)cc2c(Cl)cc(Cl)cc21 | 0% | 29% | -6 | 95% (active) | inactive | inactive | inactive | inactive |
| CCCC(CCC)n1ccc2c3c(N)nc(N)nc3ccc21 | 97% (active) | 66% (active) | -2 | 98% (active) | inactive | inactive | inactive | inactive |
| CC(C)CNC(=O)c1cncc(-c2cccc(CNC3Cc4ccccc4C3)c2)c1 | 19% | 4% | 1 | 100% (active) | inactive | inactive | inactive | inactive |
| O=C(Nc1ccc(Cl)c(C(F)(F)F)c1)Nc1ccc(Cl)c(C(F)(F)F)c1 | 96% (active) | 1% | 6 | 94% (active) | inactive | inactive | inactive | inactive |
| COc1cccc(C2=CC(c3ccccc3)n3ncc(C(=O)Nc4ccc(Cl)cc4)c3N2)c1 (centres undefined) | 28% | 7% | -1 | 88% (active) | inactive | inactive | inactive | inactive |
| N#Cc1ccc(N(CCOc2ccc3c(c2)CCC(=O)N3)Cc2ccccc2C(F)(F)F)cc1C(F)(F)F | 64% (active) | 19% | 1 | 98% (active) | inactive | inactive | inactive | inactive |
| CN(CCCNCc1ccc2ccccc2c1)CCCNCc1ccc2ccccc2c1 | 79% (active) | 100% (active) | 1 | 100% (active) | inactive | inactive | inactive | inactive |
| CCNc1cc(C(=O)N[C@@H](Cc2ccccc2)[C@H](O)CNCc2cc(C#N)ccc2OC)cc(N2CCCC2=O)c1 | 51% (active) | -1% | -3 | 85% (active) | inactive | inactive | inactive | inactive |
| COc1ccc(-c2cccc(NC(=O)c3cccc(Cl)c3)c2)cc1CN1CCCC1 | 66% (active) | 45% | 1 | 99% (active) | inactive | inactive | inactive | inactive |
| COc1ccc(CNCc2cccc(-c3csc(-c4nc5ccccc5[nH]4)c3)c2)cc1 | 22% | 17% | -1 | 100% (active) | inactive | inactive | inactive | inactive |
| Cc1cnc(CN(Cc2ccc(-c3ccc(CNCCc4ccc(S(C)(=O)=O)cc4)cn3)cc2)C(=O)c2nn(-c3ccccc3)nc2C)cn1 | 21% | 11% | 0 | 84% (active) | inactive | inactive | inactive | inactive |
| CCOc1ccc(-c2nonc2NC(=O)c2cccs2)cc1OCC | 100% (active) | 6% | 4 | 101% (active) | inactive | inactive | inactive | inactive |
| Cc1ccc2c(O)c([N+](=O)[O-])c(=O)[nH]c2c1 | -1% | 3% | -4 | 98% (active) | inactive | inactive | inactive | inactive |
| COc1ccc2c(c1)CCCC2NCCCCNC(=O)c1ccc(NC(=O)c2ccc(Cl)cc2)cc1 (centres undefined) | 49% | 27% | -7 | 100% (active) | inactive | inactive | inactive | inactive |
| CCCCCCCC1CC(CC(=O)Nc2ccnc3ccc(OC)cc23)CN1C(=O)OC(C)(C)C (centres undefined) | 34% | 1% | 3 | 100% (active) | inactive | inactive | inactive | inactive |
| O=C(N[C@@H](Cc1ccccc1)[C@H](O)CNCCC(F)(F)F)c1cccc(OCC2CC2)c1 | 95% (active) | 0% | -1 | 98% (active) | inactive | inactive | inactive | inactive |
| COc1c(C2CCN(CCCCNC(=O)c3ccc(-c4ccc(Cl)cc4)c(OCC(N)=O)c3)CC2)ccc2c1CCCC2 | 11% | 43% | 3 | 97% (active) | inactive | inactive | inactive | inactive |
